# From PubChem BioAssay AID493100 (Broad Institute, 2011)
# Potency and affinity values are given separately. Records with an inconclusive call do not appear. Calls of active or inactive are those of the source.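 Rule for the calls: active = decreasing signal in every run, fitted half-effect dose at most ten times the top valid dose; inconclusive = runs disagree, weak flat effect, or poor curve fit; inactive = every run inactive, signal rises included.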
# Assay: blockers of SFLLRN-triggered platelet ATP secretion – cell-based, human platelets, luminescence, dry powder, dose response (AID 493100)
# Settings: SFLLRN-induced ATP dense granule secretion; series mostly up to 35 µM; activity change, negative = inhibition: at the top concentration
row,Structure (SMILES),"activity change, negative = inhibition"
1,CCCC(=O)Nc1cccc(NC(=O)c2cccc([N+](=O)[O-])c2)c1,-9.94% (inactive)
2,CC(=O)Nc1cccc(NC(=O)c2ccccc2Cl)c1,-10.5% (inactive)
3,CC(=O)c1ccc(NC(=O)C(F)(F)F)cc1,4.41% (inactive)
4,CCCC(=O)Nc1cccc(NC(=O)c2cccc(Oc3ccccc3)c2)c1,-0.033% (inactive)
5,O=C(Nc1cccc(NC(=O)c2ccccc2Cl)c1)c1ccco1,-5.54% (inactive)
6,CCCC(=O)Nc1cccc(NC(=O)c2ccco2)c1,-14.2% (inactive)
7,O=Cc1ccc(NC(=O)C(F)(F)F)cc1,-3.78% (inactive)
8,CC(=O)Nc1ccc(/C=N/NC(=O)CC2CCCCC2)cc1,-15.4% (inactive)
9,CCCC(=O)Nc1cccc(NC(=O)c2ccc(C(F)(F)F)cc2)c1,-9.62% (inactive)
10,CCCCC(=O)Nc1cccc(NC(=O)c2ccccc2Br)c1,-0.702% (inactive)
11,CC(=O)Nc1c(C#N)c(-c2ccccc2)c(C#N)c(=O)n1-c1ccc(C)cc1,2.86% (inactive)
12,CC(=O)N/N=C(\C)c1ccc(NC(=O)C2CC2)cc1,-2.3% (inactive)
13,CCCC(=O)Nc1cccc(NC(=O)c2ccc(Cl)cc2)c1,1.1% (inactive)
14,CCCC(=O)Nc1cccc(NC(=O)c2ccc(C)cc2)c1,-4.26% (inactive)
15,CCCC(=O)Nc1cccc(NC(=O)c2ccc(F)cc2)c1,-5.49% (inactive)
16,C/C(=N\NC(=O)C1CCCC1)c1ccc(Cl)cc1,-1.57% (inactive)
17,CCCC(=O)Nc1cccc(NC(=O)c2ccc(S(C)(=O)=O)cc2)c1,0.039% (inactive)
18,CCCC(=O)Nc1cccc(NC(=O)c2ccccc2OC)c1,-17.9% (inactive)
19,CCCC(=O)Nc1cccc(NC(=O)c2ccc(OC)cc2)c1,-16.3% (inactive)
20,CCCC(=O)Nc1cccc(NC(=O)c2cnc3ccccc3c2)c1,-1.45% (inactive)
21,CCCC(=O)Nc1cccc(NC(=O)c2cccc(S(C)(=O)=O)c2)c1,-7.48% (inactive)
22,O=C(Nc1cccc(NC(=O)c2ccccc2Br)c1)c1ccccc1,-19.6% (inactive)
23,CCCC(=O)Nc1cccc(NC(=O)c2cccnc2)c1,-1.9% (inactive)
24,CC(=O)Nc1cccc(NC(=O)c2cccc(Cl)c2)c1,-16.2% (inactive)
25,CCCC(=O)Nc1cccc(NC(=O)c2cccc(-c3ccccc3)c2)c1,-4.16% (inactive)
26,C/C(=N\NC(=O)c1ccccc1)c1ccc(NC(=O)C(F)(F)F)cc1,2.81% (inactive)
27,NNC(=O)C1CCCC1,4.1% (inactive)
